PubChem BioAssay (EPA / NIEHS)
Several values for one entry are separate records, joined by “and”; a condition that tells them apart may be missing. Equal entries are not always repeated. Some structures have more than one record in an assay (separate samples or runs), and their calls can disagree. Activity calls are given as the source filed them. Rule for the calls: active = hit-call score of the fitted dose curve at least 0.9, where 1 is the maximum; inactive = score below 0.9.

read-out: Collagen IV, COL4A1 (gene 1282); assay: BSK_MyoF_CollagenIV: BioMAP Diversity Plus: MyoF Assay for Collagen IV Biomarker Activity (AID 2284247); details: primary human lung fibroblasts
Procedure, shortened: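 ELISA read-out of Collagen IV in lung fibroblast cultures, 24 h post-dosing; gain of signal relative to DMSO vehicle baseline defines activity.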

| SMILES | outcome | AC50 |
| --- | --- | --- |
| O=P(O)(O)CCC(F)(F)C(F)(F)C(F)(F)C(F)(F)C(F)(F)C(F)(F)F | inactive | – |
| O=S(=O)(O)C(F)(F)C(F)(F)C(F)(F)C(F)(F)C(F)(F)C(F)(F)C(F)(F)C(F)(F)C(F)(F)C(F)(F)F | inactive | – |
| O=C(O)CCC(F)(F)C(F)(F)C(F)(F)C(F)(F)C(F)(F)F | inactive | – |
| Clc1ccc(Nc2nnc(Cc3ccncc3)c3ccccc23)cc1 | inactive | – |
| CC[N+](CC)(CC)Cc1ccccc1 | inactive | – |
| CC(C)(C)c1ccc(O)c(O)c1 | – | 16 µM (active) |
| O=P(O)(O)CCC(F)(F)C(F)(F)C(F)(F)C(F)(F)C(F)(F)C(F)(F)C(F)(F)C(F)(F)F | inactive | – |
| C=CC(=O)OCCC(F)(F)C(F)(F)C(F)(F)C(F)(F)C(F)(F)C(F)(F)C(F)(F)C(F)(F)F | inactive | – |
| CN(CCO)S(=O)(=O)C(F)(F)C(F)(F)C(F)(F)C(F)(F)C(F)(F)C(F)(F)C(F)(F)C(F)(F)F | inactive | – |
| OCC(F)(F)C(F)(F)C(F)(F)C(F)(F)C(F)(F)C(F)(F)C(F)(F)C(F)(F)C(F)(F)C(F)(F)C(F)(F)F | inactive | – |
| CN(Cc1cnc2nc(N)nc(N)c2n1)c1ccc(C(=O)N[C@@H](CCC(=O)O)C(=O)O)cc1 | inactive | – |
| Oc1cc2ccccc2cc1O | inactive | – |
| O=C(CC(=O)C(F)(F)C(F)(F)C(F)(F)F)c1cccs1 | inactive | 8.25 µM (active) |
| CC1=NN(c2ccccc2)C(=O)C1 | inactive | – |
| CCCCC(CC)C(=O)OCCOCCOCCOCCOC(=O)C(CC)CCCC (stereo not given) | inactive | – |
| O=C(O)CCC(F)(F)C(F)(F)C(F)(F)C(F)(F)C(F)(F)C(F)(F)F | inactive | – |
| O=C(O)C(F)(F)OC(F)(F)C(F)(F)OC(F)(F)C(F)(F)OC(F)(F)C(F)(F)C(F)(F)C(F)(F)F | inactive | – |
| Cc1ccc(C(=O)c2ccccc2)cc1 | – | 20 µM (active) |

read-out: Monokine induced gamma interferon (MIG), CXCL9 (gene 4283); assay: BSK_KF3CT_MIG: BioMAP Diversity Plus: KF3CT Assay for Monokine induced gamma interferon (MIG) Biomarker Activity (AID 2284248); details: primary human keratinocytes with fibroblasts
Procedure, shortened: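 KF3CT system: keratinocyte/fibroblast co-culture, 24 h post-dose, MIG by ELISA; activity vs DMSO, positive fitting direction.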

| SMILES | outcome | AC50 |
| --- | --- | --- |
| O=P(O)(O)CCC(F)(F)C(F)(F)C(F)(F)C(F)(F)C(F)(F)C(F)(F)F | inactive | – |
| O=S(=O)(O)C(F)(F)C(F)(F)C(F)(F)C(F)(F)C(F)(F)C(F)(F)C(F)(F)C(F)(F)C(F)(F)C(F)(F)F | inactive | – |
| O=C(O)CCC(F)(F)C(F)(F)C(F)(F)C(F)(F)C(F)(F)F | inactive | – |
| O=P(O)(O)CCC(F)(F)C(F)(F)C(F)(F)C(F)(F)C(F)(F)C(F)(F)C(F)(F)C(F)(F)F | inactive | – |
| C=CC(=O)OCCC(F)(F)C(F)(F)C(F)(F)C(F)(F)C(F)(F)C(F)(F)C(F)(F)C(F)(F)F | inactive | – |
| CN(CCO)S(=O)(=O)C(F)(F)C(F)(F)C(F)(F)C(F)(F)C(F)(F)C(F)(F)C(F)(F)C(F)(F)F | inactive | – |
| OCC(F)(F)C(F)(F)C(F)(F)C(F)(F)C(F)(F)C(F)(F)C(F)(F)C(F)(F)C(F)(F)C(F)(F)C(F)(F)F | inactive | – |
| CN(Cc1cnc2nc(N)nc(N)c2n1)c1ccc(C(=O)N[C@@H](CCC(=O)O)C(=O)O)cc1 | inactive | – |
| O=C1NS(=O)(=O)c2ccccc21 | inactive | – |
| O=C(CC(=O)C(F)(F)C(F)(F)C(F)(F)F)c1cccs1 | inactive | – |
| O=C(O)CCC(F)(F)C(F)(F)C(F)(F)C(F)(F)C(F)(F)C(F)(F)F | inactive | – |
| O=C(O)C(F)(F)OC(F)(F)C(F)(F)OC(F)(F)C(F)(F)OC(F)(F)C(F)(F)C(F)(F)C(F)(F)F | – | 29.6 µM (active) and 27.5 µM (active) |

read-out: Vascular cell adhesion molecule 1 (VCAM1), VCAM1 (gene 7412); assay: BSK_BF4T_VCAM1: BioMAP Diversity Plus: BF4T Assay for Vascular cell adhesion molecule 1 (VCAM1) Biomarker Activity (AID 2284249); details: primary human bronchial epithelial cells with fibroblasts
Procedure, shortened: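 Cell-surface VCAM-1 quantified by ELISA after 24 h chemical exposure of human bronchial epithelial/dermal fibroblast co-cultures, with SRB staining in parallel wells for cytotoxicity; DMSO baseline, positive-direction fitting.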

| SMILES | outcome | AC50 |
| --- | --- | --- |
| O=P(O)(O)CCC(F)(F)C(F)(F)C(F)(F)C(F)(F)C(F)(F)C(F)(F)F | inactive | – |
| O=S(=O)(O)C(F)(F)C(F)(F)C(F)(F)C(F)(F)C(F)(F)C(F)(F)C(F)(F)C(F)(F)C(F)(F)C(F)(F)F | inactive | – |
| O=C(O)CCC(F)(F)C(F)(F)C(F)(F)C(F)(F)C(F)(F)F | inactive | – |
| O=P(O)(O)CCC(F)(F)C(F)(F)C(F)(F)C(F)(F)C(F)(F)C(F)(F)C(F)(F)C(F)(F)F | inactive | – |
| C=CC(=O)OCCC(F)(F)C(F)(F)C(F)(F)C(F)(F)C(F)(F)C(F)(F)C(F)(F)C(F)(F)F | inactive | – |
| CN(CCO)S(=O)(=O)C(F)(F)C(F)(F)C(F)(F)C(F)(F)C(F)(F)C(F)(F)C(F)(F)C(F)(F)F | inactive | – |
| OCC(F)(F)C(F)(F)C(F)(F)C(F)(F)C(F)(F)C(F)(F)C(F)(F)C(F)(F)C(F)(F)C(F)(F)C(F)(F)F | inactive | – |
| CN(Cc1cnc2nc(N)nc(N)c2n1)c1ccc(C(=O)N[C@@H](CCC(=O)O)C(=O)O)cc1 | inactive | – |
| O=C(CC(=O)C(F)(F)C(F)(F)C(F)(F)F)c1cccs1 | – | 20.6 µM (active) and 19.3 µM (active) |
| O=C(O)CCC(F)(F)C(F)(F)C(F)(F)C(F)(F)C(F)(F)C(F)(F)F | inactive | – |
| O=C(O)C(F)(F)OC(F)(F)C(F)(F)OC(F)(F)C(F)(F)OC(F)(F)C(F)(F)C(F)(F)C(F)(F)F | – | 7.4 µM (active) and 6.87 µM (active) |

read-out: Collagen I, COL1A1 (gene 1277); assay: BSK_hDFCGF_CollagenI: BioMAP Diversity Plus: hDFCGF Assay for Collagen I Biomarker Activity (AID 2284250); details: primary human foreskin fibroblasts
Procedure, shortened: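 ELISA read-out of Collagen I in human dermal foreskin fibroblast cultures, 24 h after dosing. Gain of signal versus DMSO vehicle defines activity.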

| SMILES | outcome | AC50 |
| --- | --- | --- |
| O=P(O)(O)CCC(F)(F)C(F)(F)C(F)(F)C(F)(F)C(F)(F)C(F)(F)F | inactive | – |
| O=S(=O)(O)C(F)(F)C(F)(F)C(F)(F)C(F)(F)C(F)(F)C(F)(F)C(F)(F)C(F)(F)C(F)(F)C(F)(F)F | inactive | – |
| O=C(O)CCC(F)(F)C(F)(F)C(F)(F)C(F)(F)C(F)(F)F | inactive | – |
| O=P(O)(O)CCC(F)(F)C(F)(F)C(F)(F)C(F)(F)C(F)(F)C(F)(F)C(F)(F)C(F)(F)F | inactive | – |
| C=CC(=O)OCCC(F)(F)C(F)(F)C(F)(F)C(F)(F)C(F)(F)C(F)(F)C(F)(F)C(F)(F)F | inactive | – |
| CN(CCO)S(=O)(=O)C(F)(F)C(F)(F)C(F)(F)C(F)(F)C(F)(F)C(F)(F)C(F)(F)C(F)(F)F | – | 1.65 µM (active) and 879 nM (active) |
| OCC(F)(F)C(F)(F)C(F)(F)C(F)(F)C(F)(F)C(F)(F)C(F)(F)C(F)(F)C(F)(F)C(F)(F)C(F)(F)F | – | 42.7 nM (active) and 48.2 nM (active) |
| CN(Cc1cnc2nc(N)nc(N)c2n1)c1ccc(C(=O)N[C@@H](CCC(=O)O)C(=O)O)cc1 | inactive | – |
| O=C1NS(=O)(=O)c2ccccc21 | inactive | – |
| O=C(CC(=O)C(F)(F)C(F)(F)C(F)(F)F)c1cccs1 | inactive | 8.04 µM (active) |
| O=C(O)CCC(F)(F)C(F)(F)C(F)(F)C(F)(F)C(F)(F)C(F)(F)F | inactive | – |
| O=C(O)C(F)(F)OC(F)(F)C(F)(F)OC(F)(F)C(F)(F)OC(F)(F)C(F)(F)C(F)(F)C(F)(F)F | – | 30 µM (active) |
